Measurements published in PubChem BioAssay (Tox21).
Results filed as inconclusive are left out. Active and inactive are the calls of the source. Calls come from the whole dose curve; as a rule, active = well fitted cell-killing curve with a large enough effect in the repeat runs; inconclusive = weak or mixed curves, or effect the other way; inactive = flat fitted curve, though single readings scatter.

Assay: qHTS RealTime-Glo MT Cell Viability Assay in HepG2 cells - 40 hour (AID 1224870); note: nearly all actives have a fitted effect of over 50% in size
Details: RealTime-Glo luminescence; series mostly up to 76.8 µM; activity change, negative = cytotoxic: at the top concentration
Description: National Center for Advancing Translational Sciences [NCATS]
NIH Chemical Genomics Center [NCGC]
U.S. Environmental Protection Agency [EPA]
National Institutes of Environmental Health Sciences [NIEHS]
National Toxicology Program [NTP]
U.S. Food and Drug Administration [FDA]
Measure of cell viability is critical in the cell-base assay. Analysis of cell viability is necessary for the characterization of cell responses to cytotoxic drugs and environmental stress. A RealTime-Glo MT Cell Viability Assay to monitor cell viability in real time of continues cell culture during 40 hours of compound treatment was used to screen Tox21 10K library compounds in HepG2 cells. The RealTime-Glo MT Cell Viability Assay is a nonlytic, homogeneous, bioluminescent method to measure cell viability in real time using a simple, plate-based method. The assay involves adding NanoLuc luciferase and a cell-permeant prosubstrate to cells in culture. Viable cells reduce the proprietary prosubstrate to generate a substrate for NanoLuc luciferase. This substrate diffuses from cells into the surrounding culture medium, where it is rapidly used by the NanoLuc Enzyme to produce a luminescent signal. The signal correlates with the number of viable cells, making the assay well suited for cytotoxicity studies.
Tox21 Assay Protocol Summary:
The mixture of HepG2 cell suspension and reagents were dispensed at 600cells/6 ul/well in 1536-well tissue culture treated black solid bottom plates using a Multidrop dispenser. After the assay plates were incubated at a 37 C/5% CO2 incubator for 5 hours, 23 nL of compounds dissolved in DMSO, positive and negative controls was transferred to the assay plate by a pintool work station. The plates were incubated at 37 C for 40 hours. The luminescence intensity were measured at 0h, 8h, 16h, 24h, 32h and 40h time points using ViewLux plate reader during compound treatment.
% is set by controls: 0 for no effect and ±100 for the full control effect.

Row | Compound | activity change, negative = cytotoxic
1 | C=CC(=O)NCOCC(C)C | 0.0967% (inactive)
2 | Cc1cc(O)c2c(O)c3c(O)cccc3cc2c1 | -3.7% [at 35.3 µM] (inactive)
3 | Nc1nc(Cl)nc2c1ncn2[C@@H]1O[C@H](CO)[C@@H](O)[C@@H]1F | -0.0347% [at 35.3 µM] (inactive)
4 | CC1(C)O[C@@H]2C[C@H]3[C@@H]4CCC5=CC(=O)C=C[C@]5(C)[C@H]4[C@@H](O)C[C@]3(C)[C@]2(C(=O)CO)O1 | -4.1% [at 35.3 µM] (inactive)
5 | CCCCCCOC(=O)C(C)C | 1.77% (inactive)
6 | CC(C)(C)C(=O)O | -1.04% (inactive)
7 | CCc1cccc(N(C)C(N)=Nc2cccc3ccccc23)c1 | -12.6% [at 35.3 µM] (inactive)
8 | CC1CC(O)CC(C)(C)C1 (stereo not given) | -0.0337% (inactive)
9 | Cc1cc(C(=C2C=CC(=Nc3ccc(S(=O)(=O)O)cc3S(=O)(=O)O)C=C2)c2ccc(Nc3ccc(S(=O)(=O)O)cc3)cc2)ccc1N | -0.928% [at 35.3 µM] (inactive)
10 | COCC(O)CO (stereo not given) | 12.8% (inactive)
11 | CC(Cl)C(Cl)Cl (stereo not given) | -0.81% (inactive)
12 | Oc1ccc(Nc2ccccc2)cc1 | -6.17% (inactive)
13 | CCOC(=O)c1ccccc1OC | -0.134% (inactive)
14 | CC(CCc1ccc2c(c1)OCO2)NN (stereo not given) | 4.28% [at 35.3 µM] (inactive)
15 | NC(=O)N(O)[C@@H]1COc2cc(OCc3ccccc3)ccc21 | -14.5% (inactive)
16 | C=CC(=C)CCCC(C)(C)OC(C)=O | -2.11% (inactive)
17 | O=S1OCCO1 | 1.23% (inactive)
18 | Oc1cc(O)c(Cl)cc1Cl | 0.205% (inactive)
19 | CCCOC(=O)c1ccc(C(=O)OCCC)nc1 | 4.95% (inactive)
20 | O=C1OCCN1/N=C/c1ccc([N+](=O)[O-])o1 | -3.91% [at 35.3 µM] (inactive)

Row | Compound | activity change, negative = cytotoxic
21 | CC(C)(C)CC(C)(C)c1ccc(OCCO)cc1 | 23.7% (inactive)
22 | CC1(C)C2=CCCC(C)(C)[C@]23CC[C@H]1C3 | -5.17% (inactive)
23 | CNC(=O)N(c1ccccc1)c1ccccc1 | -8.4% (inactive)
24 | COC(=O)c1cc(S(N)(=O)=O)ccc1OC | 5.04% [at 35.3 µM] (inactive)
25 | CCCCCCCCCCCCCCCCBr | 2.22% [at 15.8 µM] (inactive)
26 | CCCCCCCCCOC(C)=O | 2.19% (inactive)
27 | CCCCCCOC(=O)CCCCCCCC(=O)OCCCCCC | -5.02% (inactive)
28 | CC1(C)C(=O)N(Br)C(=O)N1Cl | 1.58% (inactive)
29 | CN1Cc2cc(C(=O)N3CCC(C4CCNCC4)CC3)ccc2N[C@@H](CC(=O)O)C1=O | 2.78% [at 35.3 µM] (inactive)
30 | CO/N=C1\CN(c2nc3c(cc2F)c(=O)c(C(=O)O)cn3C2CC2)CC1CN (stereo not given) | 1.78% [at 35.3 µM] (inactive)
31 | O=C(O)c1snc(Cl)c1Cl | 3.52% (inactive)
32 | CCCC1C(CC)=CC(CC)=CN1c1ccccc1 (stereo not given) | -4.67% (inactive)
33 | C=CCNc1nc(NCC=C)nc(N2CCN(C(c3ccc(F)cc3)c3ccc(F)cc3)CC2)n1 | -13.9% [at 35.3 µM] (inactive)
34 | Cc1oc(C)c(C(=O)Nc2ccccc2)c1C | -3.02% (inactive)
35 | CC1=C(C=O)C(C)(C)CCC1 | 1.26% (inactive)
36 | C1COCO1 | 5.45% (inactive)
37 | CC(C)(O)c1ccccc1CC[C@@H](SCC1(CC(=O)O)CC1)c1cccc(/C=C/c2ccc3ccc(Cl)cc3n2)c1 | 4.47% [at 35.3 µM] (inactive)
38 | O=C(CS)OCCOC(=O)CS | -2.31% (inactive)
39 | CCC(Cc1ccccc1)(C(=O)c1ccc(N2CCOCC2)cc1)N(C)C (stereo not given) | -15% (inactive)
40 | Cc1c(C(=O)NN2CCCCC2)nn(-c2ccc(Cl)cc2Cl)c1-c1ccc(Cl)cc1 | -19.2% [at 35.3 µM] (inactive)
